hNpr1 antagonist: antagonists of human natriuretic peptide receptor Npr1 | P16066 | HEK293 hNpr1 GloSensor cGMP, ANP-stimulated luminescence | Potency, µM (doses to about 46.3 µM), without a hit: top-dose activity change, negative = inhibition, hits mostly inhibitors | 76,000 tested, 1.6% active; calls by dose curve; note: % is set by controls: 0 for no effect and ±100 for the full control effect; nearly all actives have a fitted effect of over 60% in size
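Compound pre-incubated 30 min at room temperature on GloSensor-loaded HEK293 cells stably carrying hNpr1 and the pGS-40F cGMP biosensor. Stimulation uses hNppA at 0.1 nM final; luminescence is taken at baseline and 20 min post-agonist.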
3T3 cytotox: kills NIH 3T3 cells | NIH 3T3 viability, CellTiter-Glo ATP luminescence, 48-72 h | Potency, µM (doses to about 96.7 µM), for the others: at the highest dose activity change, negative = cytotoxicity, most hits filed as inhibitors | 94,000 tested, 4.3% active | AID 1345082; note: % is set by controls: 0 for no effect and ±100 for the full control effect; nearly all actives have a fitted effect of over 55% in size
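Luminescent ATP readout (CellTiter-Glo, 10 min RT) after 48 or 72 hr compound exposure of NIH 3T3 cells seeded at 400 cells/well in 1536-well format; quantitative HTS.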
FLuc inh-1: Photinus pyralis luciferase inhibition; P08659; purified P. pyralis luciferase, luminescence, biochemical; Potency, µM (top dose mostly 115 µM), actives largely listed as inhibitors; 76,000 tested, 2.5% active; AID 1347043; note: % is set by controls: 0 for no effect and ±100 for the full control effect; nearly all actives have a fitted effect of over 65% in size
Target sequence (P08659 whole entry, looked up): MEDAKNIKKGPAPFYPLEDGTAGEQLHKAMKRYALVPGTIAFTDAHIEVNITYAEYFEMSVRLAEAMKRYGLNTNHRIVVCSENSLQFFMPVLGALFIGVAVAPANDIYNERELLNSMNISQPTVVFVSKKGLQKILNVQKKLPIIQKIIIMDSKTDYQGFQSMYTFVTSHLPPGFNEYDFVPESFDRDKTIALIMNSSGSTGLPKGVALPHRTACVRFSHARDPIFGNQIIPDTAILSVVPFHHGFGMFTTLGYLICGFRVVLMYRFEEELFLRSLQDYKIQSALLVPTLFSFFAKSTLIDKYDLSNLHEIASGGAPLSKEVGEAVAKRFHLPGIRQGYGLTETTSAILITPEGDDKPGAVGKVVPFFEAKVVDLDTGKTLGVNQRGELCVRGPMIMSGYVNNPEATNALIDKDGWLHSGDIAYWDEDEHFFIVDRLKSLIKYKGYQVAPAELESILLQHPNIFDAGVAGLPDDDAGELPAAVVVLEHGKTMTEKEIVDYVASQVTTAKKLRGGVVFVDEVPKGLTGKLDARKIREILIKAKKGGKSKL
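Purified 10nM P. pyralis luciferase with 10uM D-luciferin and 10uM ATP in 50mM Tris acetate pH 7.5, 10mM Mg acetate, 0.01% Tween-20, 0.05% BSA. qHTS titration; luminescence read by CCD imager.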
HEK293 tox: HEK 293 cell cytotoxicity; HEK 293 viability, ATP luminescence (CellTiter-Glo), 48-72 h; Potency, µM (series often up to 115 µM), for the others: top-dose activity change, negative = cytotoxicity, usual class: inhibitors; 94,000 tested, 6.6% active; note: % is set by controls: 0 for no effect and ±100 for the full control effect; nearly all actives have a fitted effect of over 60% in size
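HEK 293 cells seeded at 250 cells/well were exposed to compound for 48 or 72 hr at 37 degree Celsius. Viability taken as ATP content by CellTiter-Glo luminescence.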
FLuc SDR no ATP: stabilizes firefly luciferase without ATP. Potency, µM (highest dose often 32.7 µM), for the others: top-dose activation (signal gain), actives largely listed as activators. Purified FLuc-C-HiBiT, Nano-Glo HiBiT luminescence, no ATP. shares compounds with FLuc inh-1. AID 1963318. 1,300 tested, 7.8% active; note: nearly all actives have a fitted effect of over 55% in size
FLuc SDR ATP: firefly luciferase binding stabilization, ATP added; shares compounds with FLuc inh-1; purified FLuc-C-HiBiT + ATP, HiBiT complementation luminescence; Potency, µM (doses to about 32.7 µM), for the others: at the top dose activation (gain of signal), actives largely listed as activators; 1,300 tested, 8.7% active; AID 1963319;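 note: signal reports ligand binding via conformational change of the enzyme rather than luciferase catalysis; % of control where 0% means no effect; nearly all actives have a fitted effect of over 55% in size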
FLuc inh-2: inhibitors of firefly luciferase enzymatic activity | shares compounds with FLuc inh-1 | Potency, µM (highest dose often 32.7 µM), without a hit: at the highest dose activity change, negative = inhibition, usual class: inhibitors | 1,300 tested, 42% active | AID 1963320 | purified FLuc-C-HiBiT enzyme, luciferin luminescence; note: % is set by controls: 0 for no effect and ±100 for the full control effect; nearly all actives have a fitted effect of over 70% in size
An asterisk follows results filed as active; i = inactive; ? = inconclusive; . = no result shown; [ ] = dose if it differs, or a comment. Most compounds without a hit are left out; they make up all but 11% or so of the library. Unless noted, calls come from the whole dose curve; as a rule, active = well fitted curve in the direction sought with a large enough effect; inconclusive = small, poorly fitted or top-dose-only effect, or another doubt; inactive = no such curve, though single readings can be large; an effect the other way counts as inactive or inconclusive. Potency is the fitted concentration of half-maximal effect.

SMILES	hNpr1 antagonist	3T3 cytotox	FLuc inh-1	HEK293 tox	FLuc SDR no ATP	FLuc SDR ATP	FLuc inh-2
O=C(O)c1cccc(-c2noc(-c3ccccc3C(F)(F)F)n2)c1	.	.	.	.	25%	0.12µM*	0.062µM*
COc1ccc(F)cc1S(=O)(=O)N1CCCC(Cn2c(C)nc3cccnc32)C1 (stereo unspecified)	-20%	?	i	?	.	.	.
Cc1ccc(C(=O)Nc2ccc(-c3nc4ccccc4s3)c(O)c2)c(C)c1	.	.	.	.	14%	9%	0%
Cc1ccc2nc([C@H]3CCN(Cc4cccs4)C3)[nH]c2c1	-28%[70.6 µM]	?	7.1µM*	56µM*	16%[49.3 µM]	17%[49.3 µM]	?
COc1ccc(C)cc1NC(=O)C1CCN(C(=O)c2ncn3c2COC(c2ccc(F)cc2)C3)CC1 (stereo unspecified)	-25%	-9%	7.1µM*	-13%	12%	?	?
COCCCn1c(=O)c(C(=O)N2CCN(C(=O)c3ccc(Cl)cc3)CC2)nc2cccnc21	.	-1%	.	-8%	.	.	.
COc1ccccc1NC(=O)Nc1cccc(-c2ccc(N3CCOCC3)nn2)c1	?	?	1.4µM*	?	?	?	3.1µM*
O=C(CC1CNCCO1)N1CCc2nc(-c3ccc(Cl)cc3)[nH]c2C1 (stereo unspecified)	0%	i	i	5%	.	.	.
CNC(=O)c1cccc(-c2cnc(Nc3ccc(Cl)cn3)c3c2CCO3)c1	?	?	3.2µM*	?	18%[49.3 µM]	17%[49.3 µM]	?
CCOC(=O)CCNC(=O)N1c2ccccc2CC1c1nc(C(C)C)no1 (stereo unspecified)	8%	i	i	-2%	.	.	.
CCS(=O)(=O)c1ccccc1C(=O)Nc1ccc(-c2nc3ccccc3s2)cc1	.	.	.	.	19%	8%	-9%
CCCCn1c(=O)c(C(=O)N2CCN(C(=O)c3ccc(F)cc3)CC2)nc2cccnc21	.	1%	.	i	.	.	.
Cc1noc(-c2nc(-c3ccccc3C)no2)n1	3%	i	?	-5%	.	.	.
O=C(NCc1ccc(Cl)cc1)c1ccc(N2CC3CC(C2)[C@H]2CCCC(=O)N2C3)nc1 (stereo partly specified)	-1%	?	i	?	.	.	.
COc1ccc(-n2ncc3c(NC4CCCC4)ncnc32)cc1	.	.	.	.	?	?	1.8µM*
COc1ccccc1-c1nc(-c2ccc(C(=O)O)cc2)no1	.	.	.	.	16%	2.2µM*	2µM*
Oc1cc(-c2nc3ccccc3s2)cc2c1OCCN(Cc1cccn1-c1ccc(Cl)cn1)C2	.	.	.	.	16%	13%	-10%
Cc1ccc(NC(=O)N2CCC(CCNC(=O)C3CCC3)CC2)cc1F	-23%	-24%	11µM*	-12%	?	?	?
CCCCCc1nn2cc(-c3ccccc3)nc2s1	.	.	.	.	?	?	0.62µM*
COc1ccc(-c2ccnc3nc(C(C)C)nn23)cc1OC	6%	?	i	-1%	.	.	.
COc1ccc(CN2C[C@H]3CN(S(=O)(=O)c4ccc(OC)cc4)CCN3C2=O)cc1	?	?	i	?	.	.	.
CC(C)c1ccc(CC(=O)N2CCCc3ncc(C(=O)NCc4cccc(Cl)c4)cc32)cc1	-13%	?	i	?	.	.	.
O=C(O)c1ccc(-c2ccc(N3CCCCCC3)nc2)cc1	-4%	?	4.5µM*	7%	?	?	2.5µM*
CNc1ccc(-c2nc3ccccc3s2)cc1	.	.	.	.	1.8µM*	1.1µM*	0.078µM*
O=C(c1ccncn1)N1CCC(Oc2cnc3c(ccn3-c3cncnc3)c2)CC1	4%[70.6 µM]	-19%[138 µM]	i	?	.	.	.
SMILES	hNpr1 antagonist	3T3 cytotox	FLuc inh-1	HEK293 tox	FLuc SDR no ATP	FLuc SDR ATP	FLuc inh-2
COc1ccc(OCC2CN(Cc3cccs3)[S+](=O)([O-])c3cnccc3O2)cc1 (stereo unspecified)	.	-26%[46.1 µM]	.	?	.	.	.
O=C(Cc1ccc(N(Cc2cccc(F)c2)C(=O)c2ccco2)cc1)NCc1ccccc1	-23%	?	i	?	.	.	.
Cc1nn(-c2ccc(C(C)C)cc2)c(C)c1[C@@H]1C=C[C@@H](NC(=O)NC(C)C)C1	32µM*	28µM*	3.5µM*	22µM*	16%[49.3 µM]	20%[49.3 µM]	?
Cn1ccc2cc(NCc3nnc(C(=O)N4CCC[C@@H]4CN4CCCC4)n3-c3ccccc3)ccc21	3%	?	?	-25%	.	.	.
O=C(c1ccc(Cl)nc1)N1CCCC(C(=O)N2CCC(N3CCOC3=O)CC2)C1 (stereo unspecified)	.	-8%	.	-18%	.	.	.
COc1ccc(CN2CCOc3nc(-c4cc5ccccc5o4)ncc3C2=O)cc1	?	-14%[138 µM]	3.5µM*	?	16%[49.3 µM]	16%[49.3 µM]	8.1µM*
CC(C)c1nc2c(c(-c3ccc(O)cc3)n1)CN(Cc1ccccc1)CC2	2%	-26%	i	?	11%	7%	-5%
Cc1cc(NCCc2cnccn2)nc(-c2ccccc2O)n1	0%	?	10µM*	?	16%	13%	-17%
CCC(=O)N1CCc2c(C(=O)NCc3ccc(OC)cc3)cccc21	-2%	-16%	i	-17%	.	.	.
CC(C)CCNC(=O)c1ccc2c(c1)nc1n2CCCCC1	.	.	.	.	?	?	9.9µM*
CCOc1ccccc1C(=O)Nc1cccc(-c2nc3ccccc3s2)c1	.	.	.	.	14%	11%	?
COCCNC(=O)[C@H]1C[C@H](Oc2ccccc2)CN1C(=O)NCc1ccc(C)cc1	0%	-5%	i	i	.	.	.
CCC(=O)Nc1cc(-c2nc3ccccc3s2)c(Cl)cc1Cl	.	.	.	.	17%	11%	-5%
COc1ccc(NC(=O)N2CCc3c(C(=O)N(C)C)cccc32)cc1	4µM*	?	0.25µM*	?	?	0.16µM*	0.11µM*
Cc1ccc([S+](=O)([O-])N2CCC(N3C(=O)c4c(c(C)nn4-c4ccccc4)C3C)C2)cc1 (stereo unspecified)	.	-27%	.	?	.	.	.
CCCCn1c(=O)c(C(=O)N2CCN(C(=O)c3ccc(OC)cc3)CC2)nc2cccnc21	.	?	.	-20%	.	.	.
O=C(O)C1(CCc2ccccc2)CCCN(c2ncnc3nc[nH]c23)C1 (stereo unspecified)	2%	3%	i	-13%	14%	10%	1%
COc1cc(NC(=O)Nc2cccc(-c3ccc(N4CCOCC4)nn3)c2)cc(OC)c1	?	32µM*	0.71µM*	?	?	?	1.8µM*
Cc1cc(C)cc(C(=O)N2c3ccccc3CC2c2nc(C3CC3)no2)c1 (stereo unspecified)	-20%	?	i	?	.	.	.

Compound activity deposited in PubChem by National Center for Advancing Translational Sciences (NCATS).
